Laboratory results as given in PubChem BioAssay AID1159580 (chemical genetic matrix, 2015).
Where “and” joins values, the source holds several entries; their conditions need not be identical. Equal entries are not always repeated. In all, about 5,500 compounds went through this assay and about 2,000 (36%) were called active. About 18% were inconclusive and are not listed. Rule as the data show it: active = normalized growth mostly below about 0.91 (no sharp cut-off); inconclusive = no clear call, values can overlap the other calls; inactive = mostly above about 0.92. Some of the results follow.

Assay: chemical genetic growth profiling, strain panel (AID 1159580);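 also: tested at 20 µM; growth read once vehicle control cultures reached saturation at 30 °C; 1 = growth at the plate median or of vehicle wells; lower values mean less growth of the strain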
Details: growth OD

Measured: normalized growth

CN1CCN2c3ccccc3Cc3ccccc3C2C1 (stereo unspecified)
inactive: S. cerevisiae deletion strains, locus YJR075W, strain HOC1, stronger effect = lower value 1 and 0.97 | S. cerevisiae deletion strains, locus YKL009W, strain mrt4, stronger effect = lower value 0.999 | S. cerevisiae deletion strains, locus YKL068W, stronger effect = lower value 0.991 | S. cerevisiae deletion strains, locus YKL085W, strain MDH1 (second series), stronger effect = lower value 0.987 | S. cerevisiae deletion strains, locus YKL085W, strain MDH1, stronger effect = lower value 0.987 | S. cerevisiae deletion strains, locus YKL160W, strain elf1, stronger effect = lower value 0.989 | S. cerevisiae deletion strains, locus YKL190W, strain CNB1, stronger effect = lower value 1.02 | S. cerevisiae deletion strains, locus YKR001C, strain vps1, stronger effect = lower value 0.976 | S. cerevisiae deletion strains, locus YKR026C, strain gcn3, stronger effect = lower value 1 | S. cerevisiae deletion strains, locus YKR091W, strain srl3, stronger effect = lower value 1.01 | S. cerevisiae deletion strains, locus YLL001W, strain dnm1, stronger effect = lower value 0.982 | S. cerevisiae deletion strains, locus YLL026W, stronger effect = lower value 0.997 | S. cerevisiae deletion strains, locus YLL041C, strain sdh2, stronger effect = lower value 1 | S. cerevisiae deletion strains, locus YLR027C, strain aat2, stronger effect = lower value 1 | S. cerevisiae deletion strains, locus YLR039C, strain RIC1, stronger effect = lower value 1.03 | S. cerevisiae deletion strains, locus YLR058C, strain SHM2, stronger effect = lower value 1.01 | S. cerevisiae deletion strains, locus YLR102C, strain apc9, stronger effect = lower value 0.994 | S. cerevisiae deletion strains, locus YLR113W, strain HOG1, stronger effect = lower value 0.996 | S. cerevisiae deletion strains, locus YLR221C, strain rsa3, stronger effect = lower value 0.993 | S. cerevisiae deletion strains, locus YLR258W, strain gsy2, stronger effect = lower value 0.987 | S. cerevisiae deletion strains, locus YLR262C, strain YPT6 (second series), stronger effect = lower value 0.991 | S. cerevisiae deletion strains, locus YLR262C, strain YPT6, stronger effect = lower value 1.05 | S. cerevisiae deletion strains, locus YLR268W, strain sec22, stronger effect = lower value 0.974 | S. cerevisiae deletion strains, locus YLR320W, strain mms22, stronger effect = lower value 0.985 | S. cerevisiae deletion strains, locus YLR330W, strain CHS5, stronger effect = lower value 1.01 | S. cerevisiae deletion strains, locus YLR342W, strain FKS1 (second series), stronger effect = lower value 0.985 | S. cerevisiae deletion strains, locus YLR342W, strain FKS1, stronger effect = lower value 0.999 | S. cerevisiae deletion strains, locus YLR357W, strain rsc2, stronger effect = lower value 1.01 | S. cerevisiae deletion strains, locus YLR370C, strain arc18, stronger effect = lower value 1 | S. cerevisiae deletion strains, locus YLR371W, strain rom2, stronger effect = lower value 1 | S. cerevisiae deletion strains, locus YLR384C, strain iki3, stronger effect = lower value 1 | S. cerevisiae deletion strains, locus YLR418C, strain cdc73, stronger effect = lower value 0.989 | S. cerevisiae deletion strains, locus YML016C, strain PPZ1, stronger effect = lower value 1.01 | S. cerevisiae deletion strains, locus YML032C, strain rad52, stronger effect = lower value 1 | S. cerevisiae deletion strains, locus YML120C, strain ndi1, stronger effect = lower value 1 | S. cerevisiae deletion strains, locus YML124C, strain tub3, stronger effect = lower value 0.994 | S. cerevisiae deletion strains, locus YMR058W, strain fet3, stronger effect = lower value 1.01 | S. cerevisiae deletion strains, locus YMR078C, strain ctf18, stronger effect = lower value 0.987 | S. cerevisiae deletion strains, locus YMR125W, strain sto1, stronger effect = lower value 1 | S. cerevisiae deletion strains, locus YMR129W, stronger effect = lower value 0.981 | S. cerevisiae deletion strains, locus YMR205C, strain PFK2, stronger effect = lower value 0.982 | S. cerevisiae deletion strains, locus YMR223W, strain ubp8, stronger effect = lower value 0.986 | S. cerevisiae deletion strains, locus YMR231W, strain pep5, stronger effect = lower value 1 | S. cerevisiae deletion strains, locus YMR263W, strain SAP30, stronger effect = lower value 1.01 and 0.995 | S. cerevisiae deletion strains, locus YMR307W, strain GAS1, stronger effect = lower value 1.04 | S. cerevisiae deletion strains, locus YNL067W, strain RPL9B, stronger effect = lower value 1.02 | S. cerevisiae deletion strains, locus YNL071W, strain lat1, stronger effect = lower value 0.998 | S. cerevisiae deletion strains, locus YNL128W, strain TEP1, stronger effect = lower value 1.02 | S. cerevisiae deletion strains, locus YNL153C, strain GIM3, stronger effect = lower value 1.02 and 0.974 | S. cerevisiae deletion strains, locus YNL175C, strain NOP13, stronger effect = lower value 1.02 | S. cerevisiae deletion strains, locus YNL183C, strain NPR1, stronger effect = lower value 0.919 | S. cerevisiae deletion strains, locus YNL197C, strain WHI3, stronger effect = lower value 1.02 | S. cerevisiae deletion strains, locus YNL209W, strain ssb2, stronger effect = lower value 0.997 | S. cerevisiae deletion strains, locus YNL224C, strain SQS1, stronger effect = lower value 1.02 | S. cerevisiae deletion strains, locus YNL233W, strain BNI4, stronger effect = lower value 1.02 | S. cerevisiae deletion strains, locus YNL248C, strain rpa49, stronger effect = lower value 0.994 | S. cerevisiae deletion strains, locus YNL250W, strain rad50, stronger effect = lower value 0.985 | S. cerevisiae deletion strains, locus YNL271C, strain bni1, stronger effect = lower value 0.981 | S. cerevisiae deletion strains, locus YNL298W, strain CLA4, stronger effect = lower value 0.99 | S. cerevisiae deletion strains, locus YNL307C, strain MCK1, stronger effect = lower value 0.993 | S. cerevisiae deletion strains, locus YNL322C, strain KRE1 (second series), stronger effect = lower value 0.996 | S. cerevisiae deletion strains, locus YNL322C, strain KRE1, stronger effect = lower value 1.02 | S. cerevisiae deletion strains, locus YNR049C, strain mso1, stronger effect = lower value 1 | S. cerevisiae deletion strains, locus YNR052C, strain pop2, stronger effect = lower value 0.989 | S. cerevisiae deletion strains, locus YOL006C, strain TOP1, stronger effect = lower value 1.02 | S. cerevisiae deletion strains, locus YOL012C, strain htz1 0.782 | S. cerevisiae deletion strains, locus YOL147C, strain pex11, stronger effect = lower value 0.991 | S. cerevisiae deletion strains, locus YOR001W, strain rrp6, stronger effect = lower value 0.99 | S. cerevisiae deletion strains, locus YOR061W, strain CKA2, stronger effect = lower value 1.02 | S. cerevisiae deletion strains, locus YOR069W, strain VPS5, stronger effect = lower value 1.01 | S. cerevisiae deletion strains, locus YOR070C, strain gyp1, stronger effect = lower value 0.999 | S. cerevisiae deletion strains, locus YOR080W, strain dia2, stronger effect = lower value 1.01 | S. cerevisiae deletion strains, locus YOR083W, strain WHI5 (second series), stronger effect = lower value 0.985 | S. cerevisiae deletion strains, locus YOR083W, strain WHI5, stronger effect = lower value 0.983 | S. cerevisiae deletion strains, locus YOR106W, strain vam3, stronger effect = lower value 0.986 | S. cerevisiae deletion strains, locus YOR136W, strain idh2, stronger effect = lower value 0.992 | S. cerevisiae deletion strains, locus YOR144C, strain elg1, stronger effect = lower value 0.99 | S. cerevisiae deletion strains, locus YOR184W, strain ser1, stronger effect = lower value 0.98 | S. cerevisiae deletion strains, locus YOR231W, strain MKK1, stronger effect = lower value 0.973 | S. cerevisiae deletion strains, locus YOR265W, strain rbl2, stronger effect = lower value 1 | S. cerevisiae deletion strains, locus YOR270C, strain vph1, stronger effect = lower value 0.993 | S. cerevisiae deletion strains, locus YOR290C, strain snf2, stronger effect = lower value 0.928 | S. cerevisiae deletion strains, locus YOR316C, strain cot1, stronger effect = lower value 0.989 | S. cerevisiae deletion strains, locus YPL051W, strain arl3, stronger effect = lower value 0.988 | S. cerevisiae deletion strains, locus YPL055C, strain LGE1, stronger effect = lower value 1.04 | S. cerevisiae deletion strains, locus YPL078C, strain atp4, stronger effect = lower value 0.983 | S. cerevisiae deletion strains, locus YPL106C, strain sse1, stronger effect = lower value 0.989 | S. cerevisiae deletion strains, locus YPL240C, strain hsp82, stronger effect = lower value 1.01 | S. cerevisiae deletion strains, locus YPL241C, strain CIN2, stronger effect = lower value 1.01 | S. cerevisiae deletion strains, locus YPL256C, strain CLN2, stronger effect = lower value 0.99 | S. cerevisiae deletion strains, locus YPR119W, strain clb2, stronger effect = lower value 0.988 | S. cerevisiae deletion strains, locus YPR141C, strain kar3, stronger effect = lower value 0.975 | S. cerevisiae deletion strains, locus YPR163C, strain tif3, stronger effect = lower value 0.984 | S. cerevisiae deletion strains, locus YPR167C, strain met16, stronger effect = lower value 0.987 | S. cerevisiae deletion strains, strain wtn01, stronger effect = lower value 0.97 | S. cerevisiae strains, strain wild type, stronger effect = lower value 1.01
